# Measured values: PMC7862700, “An all-to-all approach to the identification of sequence-specific readers for epigenetic DNA modifications on cytosine”
# Legend:
# Experiment in all cases: DAPPL (digital affinity profiling via proximity ligation, sequencing); 10 mM Tris-HCl pH 7.5, 50 mM NaCl, 1 mM DTT, 4% glycerol, room temperature, 30 min; GST-TFs on glutathione beads, 16-mer random dsDNA library, 0.1% formaldehyde crosslink after washing; high values mean tight binding
# FLI1 = target: T1, FLI1 (Homo sapiens, UniProt Q01543 1-452); conditions: protein: recombinant; tags: N-terminal GST; dsDNA, one strand shown
# T1 sequence: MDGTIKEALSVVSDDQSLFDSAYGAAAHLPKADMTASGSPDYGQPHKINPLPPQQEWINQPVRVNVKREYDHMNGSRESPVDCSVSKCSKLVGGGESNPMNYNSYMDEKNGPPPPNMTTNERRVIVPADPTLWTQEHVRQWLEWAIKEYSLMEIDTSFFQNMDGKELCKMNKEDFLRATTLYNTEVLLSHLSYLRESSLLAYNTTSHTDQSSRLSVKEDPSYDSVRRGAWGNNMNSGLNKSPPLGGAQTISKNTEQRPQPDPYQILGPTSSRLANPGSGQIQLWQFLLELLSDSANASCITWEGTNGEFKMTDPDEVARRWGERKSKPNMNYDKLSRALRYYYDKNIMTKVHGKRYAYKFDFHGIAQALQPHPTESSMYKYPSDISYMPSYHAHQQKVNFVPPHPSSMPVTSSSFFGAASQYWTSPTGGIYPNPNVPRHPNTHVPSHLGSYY
# In short: (§1)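 Binding signal is defined as a hexamer's read frequency for one factor over its frequency for the tag-only sample. To obtain reads, GST-fused human transcription factors were expressed in yeast, captured on glutathione beads, barcoded with DNA and pooled with that sample. Pools met 200 nmole of a 16-mer random double-stranded DNA library in Tris/NaCl/DTT/glycerol buffer for 30 min at room temperature before washing, 0.1% formaldehyde crosslinking, proximity ligation (BsaI/T4 ligase, 1 h, 37 °C), PCR and Illumina NextSeq500 sequencing.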
# ELK1 = target: T2, ELK1 (Homo sapiens, UniProt P19419 1-428); conditions: protein: recombinant; tags: N-terminal GST; dsDNA, one strand shown
# T2 sequence: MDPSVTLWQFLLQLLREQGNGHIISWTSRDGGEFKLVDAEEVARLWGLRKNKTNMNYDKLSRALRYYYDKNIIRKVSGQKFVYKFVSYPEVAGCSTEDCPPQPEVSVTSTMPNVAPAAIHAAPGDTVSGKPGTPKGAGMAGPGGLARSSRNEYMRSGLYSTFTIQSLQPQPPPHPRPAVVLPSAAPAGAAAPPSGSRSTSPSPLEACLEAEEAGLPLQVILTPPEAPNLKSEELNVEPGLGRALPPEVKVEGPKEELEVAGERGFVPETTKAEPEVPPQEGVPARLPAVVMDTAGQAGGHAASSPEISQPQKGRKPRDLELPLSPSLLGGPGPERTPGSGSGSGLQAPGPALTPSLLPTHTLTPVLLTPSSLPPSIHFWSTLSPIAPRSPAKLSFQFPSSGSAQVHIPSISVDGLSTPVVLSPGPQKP
# In short: as §1
# GABPA = target: T3, GABPA (Homo sapiens, UniProt Q06546 1-454); conditions: protein: recombinant; tags: N-terminal GST; dsDNA, one strand shown
# T3 sequence: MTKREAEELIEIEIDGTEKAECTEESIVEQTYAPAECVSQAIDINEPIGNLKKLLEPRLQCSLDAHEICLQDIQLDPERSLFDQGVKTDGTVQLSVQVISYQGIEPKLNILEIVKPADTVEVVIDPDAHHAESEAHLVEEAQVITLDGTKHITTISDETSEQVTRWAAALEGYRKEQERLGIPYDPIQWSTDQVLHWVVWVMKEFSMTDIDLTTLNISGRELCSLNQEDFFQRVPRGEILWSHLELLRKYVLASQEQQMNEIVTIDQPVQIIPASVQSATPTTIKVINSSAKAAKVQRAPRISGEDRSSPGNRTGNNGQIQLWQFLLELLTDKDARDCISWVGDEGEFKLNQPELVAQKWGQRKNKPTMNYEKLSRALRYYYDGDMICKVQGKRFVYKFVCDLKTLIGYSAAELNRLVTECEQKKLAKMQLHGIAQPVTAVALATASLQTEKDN
# In short: as §1
# ERG = target: T4, ERG (Homo sapiens, UniProt P11308 1-479); conditions: protein: recombinant; tags: N-terminal GST; dsDNA, one strand shown
# T4 sequence: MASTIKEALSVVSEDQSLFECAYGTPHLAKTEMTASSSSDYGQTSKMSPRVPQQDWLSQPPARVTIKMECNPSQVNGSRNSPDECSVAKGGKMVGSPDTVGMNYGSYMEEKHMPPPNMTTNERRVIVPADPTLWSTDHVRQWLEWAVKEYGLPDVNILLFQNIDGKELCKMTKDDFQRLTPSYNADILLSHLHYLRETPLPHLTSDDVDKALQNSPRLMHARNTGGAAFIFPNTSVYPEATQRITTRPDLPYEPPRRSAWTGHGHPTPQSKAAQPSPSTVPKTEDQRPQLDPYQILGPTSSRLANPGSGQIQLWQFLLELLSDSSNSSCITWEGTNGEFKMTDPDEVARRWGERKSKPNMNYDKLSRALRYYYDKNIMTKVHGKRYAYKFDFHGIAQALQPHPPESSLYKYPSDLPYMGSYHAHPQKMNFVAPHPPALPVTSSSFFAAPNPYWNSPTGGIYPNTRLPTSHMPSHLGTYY
# In short: as §1
# ELF1 = ELF1 (Homo sapiens, UniProt P32519 1-619); conditions: protein: recombinant; tags: N-terminal GST; dsDNA, one strand shown
# In short: as §1
# EHF = target: T5, EHF (Homo sapiens, UniProt Q9NZC4 1-300); conditions: protein: recombinant; tags: N-terminal GST; dsDNA, one strand shown
# T5 sequence: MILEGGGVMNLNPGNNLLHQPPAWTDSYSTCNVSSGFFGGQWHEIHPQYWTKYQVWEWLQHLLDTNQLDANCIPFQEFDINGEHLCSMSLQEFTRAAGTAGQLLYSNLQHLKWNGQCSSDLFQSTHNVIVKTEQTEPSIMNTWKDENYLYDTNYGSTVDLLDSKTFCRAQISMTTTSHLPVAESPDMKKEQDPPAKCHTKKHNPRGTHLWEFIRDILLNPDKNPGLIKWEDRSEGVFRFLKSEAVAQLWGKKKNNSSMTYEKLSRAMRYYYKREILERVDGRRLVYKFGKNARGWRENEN
# In short: as §1
# SPI1 = SPI1 (Homo sapiens, UniProt P17947 1-270); conditions: protein: recombinant; tags: N-terminal GST; dsDNA, one strand shown
# In short: as §1
# SPIB = SPIB (Homo sapiens, UniProt Q01892 1-262); conditions: protein: recombinant; tags: N-terminal GST; dsDNA, one strand shown
# In short: as §1
# ELK3 = target: T6, ELK3 (Homo sapiens, UniProt P41970 1-407); conditions: protein: recombinant; tags: N-terminal GST; dsDNA, one strand shown
# T6 sequence: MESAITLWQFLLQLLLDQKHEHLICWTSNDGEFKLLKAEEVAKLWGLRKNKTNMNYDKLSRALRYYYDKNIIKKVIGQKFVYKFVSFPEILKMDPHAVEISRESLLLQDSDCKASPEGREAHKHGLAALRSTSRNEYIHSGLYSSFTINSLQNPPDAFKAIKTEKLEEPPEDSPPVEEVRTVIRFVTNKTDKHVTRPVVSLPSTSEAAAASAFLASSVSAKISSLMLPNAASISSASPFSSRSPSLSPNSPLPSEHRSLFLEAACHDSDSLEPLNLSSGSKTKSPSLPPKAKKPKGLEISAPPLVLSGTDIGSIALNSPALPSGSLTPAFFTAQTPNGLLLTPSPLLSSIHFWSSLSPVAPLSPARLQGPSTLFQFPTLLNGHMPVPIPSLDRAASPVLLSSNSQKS
# In short: as §1
# FEV = target: T7, FEV (Homo sapiens, UniProt Q99581 1-238); conditions: protein: recombinant; tags: N-terminal GST; dsDNA, one strand shown
# T7 sequence: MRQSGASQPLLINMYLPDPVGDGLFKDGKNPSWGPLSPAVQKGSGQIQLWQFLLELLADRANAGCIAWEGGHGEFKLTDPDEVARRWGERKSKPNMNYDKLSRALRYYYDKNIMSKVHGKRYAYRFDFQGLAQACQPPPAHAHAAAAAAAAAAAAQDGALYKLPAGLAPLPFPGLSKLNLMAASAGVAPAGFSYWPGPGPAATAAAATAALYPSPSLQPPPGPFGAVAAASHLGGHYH
# In short: as §1
# ETV5 = ETV5 (Homo sapiens, UniProt P41161 1-510); conditions: protein: recombinant; tags: N-terminal GST; dsDNA, one strand shown
# In short: as §1
# HSF1 = HSF1 (Homo sapiens, UniProt Q00613 1-529); conditions: protein: recombinant; tags: N-terminal GST; chain copies: 3; dsDNA, one strand shown
# In short: as §1
# SPIC = target: T8, SPIC (Homo sapiens, UniProt Q8N5J4 1-248); conditions: protein: recombinant; tags: N-terminal GST; dsDNA, one strand shown
# T8 sequence: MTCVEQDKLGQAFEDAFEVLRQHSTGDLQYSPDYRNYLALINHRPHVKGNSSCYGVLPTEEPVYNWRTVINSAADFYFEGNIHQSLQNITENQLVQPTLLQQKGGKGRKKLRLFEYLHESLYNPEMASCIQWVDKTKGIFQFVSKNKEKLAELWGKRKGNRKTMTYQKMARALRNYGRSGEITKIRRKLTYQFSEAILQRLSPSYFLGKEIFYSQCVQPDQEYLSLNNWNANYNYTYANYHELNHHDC
# In short: as §1
# ELF4 = ELF4 (Homo sapiens, UniProt Q99607 1-663); conditions: protein: recombinant; tags: N-terminal GST; dsDNA, one strand shown
# In short: as §1
# ELK4 = target: T9, ELK4 (Homo sapiens, UniProt P28324-2 1-405); conditions: protein: recombinant; tags: N-terminal GST; dsDNA, one strand shown
# T9 sequence: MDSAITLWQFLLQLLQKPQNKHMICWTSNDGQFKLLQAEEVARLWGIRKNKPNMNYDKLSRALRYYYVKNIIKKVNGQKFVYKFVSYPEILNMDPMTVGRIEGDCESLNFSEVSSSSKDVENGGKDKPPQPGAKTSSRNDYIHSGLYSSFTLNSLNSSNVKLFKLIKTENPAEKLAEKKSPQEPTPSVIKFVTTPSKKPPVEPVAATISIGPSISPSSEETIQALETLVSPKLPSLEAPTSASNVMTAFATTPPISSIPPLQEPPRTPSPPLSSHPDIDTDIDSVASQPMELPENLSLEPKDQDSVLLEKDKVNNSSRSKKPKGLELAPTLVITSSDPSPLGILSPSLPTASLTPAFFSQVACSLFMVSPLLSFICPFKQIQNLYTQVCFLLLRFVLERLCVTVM
# In short: as §1
# ETV2 = target: T10, ETV2 (Homo sapiens, UniProt O00321 1-342); conditions: protein: recombinant; tags: N-terminal GST; dsDNA, one strand shown
# T10 sequence: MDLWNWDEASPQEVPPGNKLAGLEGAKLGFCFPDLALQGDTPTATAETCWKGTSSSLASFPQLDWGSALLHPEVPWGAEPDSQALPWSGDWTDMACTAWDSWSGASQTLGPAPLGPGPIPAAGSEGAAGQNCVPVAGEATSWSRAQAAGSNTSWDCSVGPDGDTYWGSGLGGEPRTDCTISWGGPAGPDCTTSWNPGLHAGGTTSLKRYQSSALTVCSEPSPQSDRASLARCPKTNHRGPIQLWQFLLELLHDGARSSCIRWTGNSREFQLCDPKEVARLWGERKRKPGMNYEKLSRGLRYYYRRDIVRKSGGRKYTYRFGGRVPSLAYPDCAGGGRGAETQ
# In short: as §1
# ELF3 = target: T11, ELF3 (Homo sapiens, UniProt P78545 1-371); conditions: protein: recombinant; tags: N-terminal GST; dsDNA, one strand shown
# T11 sequence: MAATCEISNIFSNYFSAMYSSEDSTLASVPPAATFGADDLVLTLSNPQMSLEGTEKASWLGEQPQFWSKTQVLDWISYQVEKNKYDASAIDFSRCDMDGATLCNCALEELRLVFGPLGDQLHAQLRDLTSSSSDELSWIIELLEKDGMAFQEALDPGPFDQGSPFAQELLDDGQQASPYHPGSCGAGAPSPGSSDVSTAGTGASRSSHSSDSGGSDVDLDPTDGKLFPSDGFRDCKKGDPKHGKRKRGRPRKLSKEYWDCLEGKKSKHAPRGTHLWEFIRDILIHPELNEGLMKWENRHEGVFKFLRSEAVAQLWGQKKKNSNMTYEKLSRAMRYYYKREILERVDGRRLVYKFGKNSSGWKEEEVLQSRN
# In short: as §1
# CRX = CRX (Homo sapiens, UniProt O43186 1-299); conditions: protein: recombinant; tags: N-terminal GST; dsDNA, one strand shown
# In short: as §1
# ETV1 = ETV1 (Homo sapiens, UniProt P50549 1-477); conditions: protein: recombinant; tags: N-terminal GST; dsDNA, one strand shown
# In short: as §1
# Chain of ELF1 (P32519 whole entry): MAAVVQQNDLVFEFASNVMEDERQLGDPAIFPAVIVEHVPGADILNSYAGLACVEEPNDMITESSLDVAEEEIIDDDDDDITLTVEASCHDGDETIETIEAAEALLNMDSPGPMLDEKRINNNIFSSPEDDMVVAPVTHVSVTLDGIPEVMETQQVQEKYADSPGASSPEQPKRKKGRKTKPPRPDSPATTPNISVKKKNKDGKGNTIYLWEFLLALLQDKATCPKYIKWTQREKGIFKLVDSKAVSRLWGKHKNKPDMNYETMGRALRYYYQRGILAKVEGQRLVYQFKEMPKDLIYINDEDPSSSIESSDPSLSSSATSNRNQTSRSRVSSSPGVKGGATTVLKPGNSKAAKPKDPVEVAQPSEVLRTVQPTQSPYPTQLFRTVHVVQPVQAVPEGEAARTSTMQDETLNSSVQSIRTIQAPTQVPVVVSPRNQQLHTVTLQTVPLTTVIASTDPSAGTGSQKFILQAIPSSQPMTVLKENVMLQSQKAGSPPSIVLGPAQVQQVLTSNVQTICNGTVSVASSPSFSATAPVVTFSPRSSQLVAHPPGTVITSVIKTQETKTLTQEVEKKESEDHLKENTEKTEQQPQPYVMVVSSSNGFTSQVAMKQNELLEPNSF
# Chain of SPIB (Q01892 whole entry): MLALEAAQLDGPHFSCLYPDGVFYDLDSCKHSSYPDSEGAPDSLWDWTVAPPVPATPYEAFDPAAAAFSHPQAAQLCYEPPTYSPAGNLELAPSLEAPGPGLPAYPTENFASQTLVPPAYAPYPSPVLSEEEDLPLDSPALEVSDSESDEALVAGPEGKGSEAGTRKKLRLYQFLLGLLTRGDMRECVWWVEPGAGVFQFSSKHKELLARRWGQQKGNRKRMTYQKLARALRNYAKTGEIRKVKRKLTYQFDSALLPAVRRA
# Chain of ELF4 (Q99607 whole entry): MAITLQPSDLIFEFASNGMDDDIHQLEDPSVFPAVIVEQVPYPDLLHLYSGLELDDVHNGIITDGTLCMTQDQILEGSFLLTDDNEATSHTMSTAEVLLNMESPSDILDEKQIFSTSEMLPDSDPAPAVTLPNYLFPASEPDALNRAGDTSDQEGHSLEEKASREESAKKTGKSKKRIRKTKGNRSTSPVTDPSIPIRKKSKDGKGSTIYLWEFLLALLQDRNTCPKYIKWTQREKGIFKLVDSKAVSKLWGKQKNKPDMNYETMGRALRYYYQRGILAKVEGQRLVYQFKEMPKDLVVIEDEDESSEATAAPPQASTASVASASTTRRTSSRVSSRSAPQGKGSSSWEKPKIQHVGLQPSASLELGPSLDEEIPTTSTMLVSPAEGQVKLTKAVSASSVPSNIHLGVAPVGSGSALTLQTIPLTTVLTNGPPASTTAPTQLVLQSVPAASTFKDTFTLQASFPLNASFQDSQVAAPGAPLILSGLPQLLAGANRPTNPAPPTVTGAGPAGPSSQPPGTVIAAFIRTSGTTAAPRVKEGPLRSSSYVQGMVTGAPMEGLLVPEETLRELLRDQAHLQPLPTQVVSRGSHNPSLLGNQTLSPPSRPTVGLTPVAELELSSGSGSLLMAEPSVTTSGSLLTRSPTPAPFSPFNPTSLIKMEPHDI
# Chain of CRX (O43186 whole entry): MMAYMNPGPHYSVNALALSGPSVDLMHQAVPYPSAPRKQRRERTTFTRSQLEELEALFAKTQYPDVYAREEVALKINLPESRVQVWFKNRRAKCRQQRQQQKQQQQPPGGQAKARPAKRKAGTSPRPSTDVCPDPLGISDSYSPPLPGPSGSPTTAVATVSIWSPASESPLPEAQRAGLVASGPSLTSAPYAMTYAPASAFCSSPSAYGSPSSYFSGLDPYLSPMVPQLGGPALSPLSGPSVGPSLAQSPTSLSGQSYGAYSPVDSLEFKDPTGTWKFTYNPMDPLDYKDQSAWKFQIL
# Chain of ETV5 (P41161 whole entry): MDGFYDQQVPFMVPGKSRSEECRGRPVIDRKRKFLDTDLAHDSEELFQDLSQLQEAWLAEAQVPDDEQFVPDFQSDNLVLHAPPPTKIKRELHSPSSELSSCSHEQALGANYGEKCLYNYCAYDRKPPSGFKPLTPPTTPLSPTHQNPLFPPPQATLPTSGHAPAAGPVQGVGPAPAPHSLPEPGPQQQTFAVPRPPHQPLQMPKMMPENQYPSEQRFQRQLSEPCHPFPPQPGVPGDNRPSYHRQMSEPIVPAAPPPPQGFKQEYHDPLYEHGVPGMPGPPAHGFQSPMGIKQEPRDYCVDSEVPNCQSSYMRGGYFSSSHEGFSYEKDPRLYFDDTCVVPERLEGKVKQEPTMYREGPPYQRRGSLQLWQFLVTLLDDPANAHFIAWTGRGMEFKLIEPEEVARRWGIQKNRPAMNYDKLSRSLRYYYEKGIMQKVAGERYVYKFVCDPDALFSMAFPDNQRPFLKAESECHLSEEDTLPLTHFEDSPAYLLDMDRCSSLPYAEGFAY
# Chain of HSF1 (Q00613 whole entry): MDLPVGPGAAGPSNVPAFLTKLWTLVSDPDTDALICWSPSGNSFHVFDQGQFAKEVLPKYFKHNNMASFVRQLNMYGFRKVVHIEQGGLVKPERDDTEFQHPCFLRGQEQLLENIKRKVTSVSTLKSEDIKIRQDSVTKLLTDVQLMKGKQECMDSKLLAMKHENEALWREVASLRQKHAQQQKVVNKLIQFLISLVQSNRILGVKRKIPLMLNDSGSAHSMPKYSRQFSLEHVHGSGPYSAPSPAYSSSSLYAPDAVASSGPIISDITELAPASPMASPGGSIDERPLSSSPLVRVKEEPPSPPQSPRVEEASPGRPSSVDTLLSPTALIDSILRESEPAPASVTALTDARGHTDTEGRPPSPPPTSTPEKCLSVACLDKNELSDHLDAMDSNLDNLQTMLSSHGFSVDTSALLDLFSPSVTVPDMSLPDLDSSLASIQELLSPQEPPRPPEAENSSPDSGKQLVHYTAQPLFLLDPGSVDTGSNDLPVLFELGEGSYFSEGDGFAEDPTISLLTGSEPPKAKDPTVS
# Chain of ETV1 (P50549 whole entry): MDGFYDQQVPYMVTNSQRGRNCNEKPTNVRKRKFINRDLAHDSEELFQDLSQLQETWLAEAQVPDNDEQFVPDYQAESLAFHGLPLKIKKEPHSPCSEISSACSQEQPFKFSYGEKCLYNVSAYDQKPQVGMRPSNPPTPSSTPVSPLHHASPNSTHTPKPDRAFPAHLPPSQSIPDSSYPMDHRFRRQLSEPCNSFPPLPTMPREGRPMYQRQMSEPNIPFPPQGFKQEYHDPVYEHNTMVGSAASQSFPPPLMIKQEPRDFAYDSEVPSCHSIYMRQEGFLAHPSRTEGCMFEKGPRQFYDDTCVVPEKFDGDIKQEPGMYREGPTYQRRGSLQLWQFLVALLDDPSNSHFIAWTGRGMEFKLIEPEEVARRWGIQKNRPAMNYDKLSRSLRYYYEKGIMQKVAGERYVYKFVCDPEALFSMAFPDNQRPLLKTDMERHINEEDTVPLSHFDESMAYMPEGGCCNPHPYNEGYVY
sequence,measurement,setting,value
TCCGAT,binding signal,FLI1,"1.32 fold enrichment (6-mer frequency, TF over GST control)"
same,binding signal,ELK1,"1.37 fold enrichment (6-mer frequency, TF over GST control)"
same,binding signal,GABPA,"1.17 fold enrichment (6-mer frequency, TF over GST control)"
same,binding signal,ERG,"1.51 fold enrichment (6-mer frequency, TF over GST control)"
same,binding signal,ELF1,"1.27 fold enrichment (6-mer frequency, TF over GST control)"
same,binding signal,EHF,"1.36 fold enrichment (6-mer frequency, TF over GST control)"
same,binding signal,SPI1,"1.29 fold enrichment (6-mer frequency, TF over GST control)"
same,binding signal,SPIB,"1.24 fold enrichment (6-mer frequency, TF over GST control)"
same,binding signal,ELK3,"1.27 fold enrichment (6-mer frequency, TF over GST control)"
same,binding signal,FEV,"1.41 fold enrichment (6-mer frequency, TF over GST control)"
same,binding signal,ETV5,"1.3 fold enrichment (6-mer frequency, TF over GST control)"
same,binding signal,HSF1,"1.42 fold enrichment (6-mer frequency, TF over GST control)"
same,binding signal,SPIC,"1.25 fold enrichment (6-mer frequency, TF over GST control)"
same,binding signal,ELF4,"1.22 fold enrichment (6-mer frequency, TF over GST control)"
same,binding signal,ELK4,"1.25 fold enrichment (6-mer frequency, TF over GST control)"
same,binding signal,ETV2,"1.15 fold enrichment (6-mer frequency, TF over GST control)"
same,binding signal,ELF3,"1.23 fold enrichment (6-mer frequency, TF over GST control)"
same,binding signal,CRX,"1.94 fold enrichment (6-mer frequency, TF over GST control)"
same,binding signal,ETV1,"1.3 fold enrichment (6-mer frequency, TF over GST control)"
